# Shown are actives, neighbours in structure and some others; about 9.9% of the full set was active somewhere.
# MCF10A rereplic: DNA re-replication induction in MCF 10a cells | MCF 10A DNA re-replication, Hoechst nuclear intensity, 48 h | Potency, µM (doses to about 46.1 µM), most hits filed as activators | 2.9% of 350,000 active; note: nearly all actives have a fitted effect of over 50% in size
# KB-V1 MDR tox: kills drug-selected multidrug resistant KB-V1 cells; Potency, µM (titrated, usually from 46.1 µM), actives largely listed as cytotoxic; 3.4% of 400,000 active; AID 1347076; KB-V1 MDR cells viability, CellTiter-Glo, 72 h; note: nearly all actives have a fitted effect of over 60% in size
#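 qHTS viability screen in drug-selected KB-V1 MDR cells: 72 h compound treatment at 37 degrees C, ATP luminescence end point.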
# IL-1B inflam inh: inhibitors of inflammasome signaling (IL-1 beta secretion). 4.7% of 360,000 active. AID 743279. THP-1 LPS/ATP IL-1B secretion, AlphaLISA, 16 h; stronger effect = lower value. activity change, % at 57.5 µM; in the data active = activity change below about -50%; inconclusive = mostly about -30% to -49%
#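 Secreted IL-1B measured by AlphaLISA bead assay after 16 h compound exposure of THP-1 cells; compounds (final up to 57.5 uM) added 1 h before LPS (250 ng/mL) and ATP (1.25 mM) stimulation; lower signal means less secretion.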
# KB-3-1 cytotox: KB-3-1 parental cell cytotoxicity | 1.4% of 400,000 active | KB-3-1 viability, CellTiter-Glo ATP luminescence, 72 h | Potency, µM (highest dose often 46.1 µM), usual class: cytotoxic; note: nearly all actives have a fitted effect of over 60% in size
#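 Using CellTiter-Glo luminescence, growth of non-resistant KB-3-1 adenocarcinoma cells is assessed 72 h after pin-tool compound addition at 37 °C. Normalized responses across the concentration series yield fitted curves.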
# SW480 rereplic: induces DNA re-replication in SW480 colon adenocarcinoma cells. SW480 DNA re-replication, Hoechst DNA content imaging, 48 h. Potency, µM (series often up to 46.1 µM), hits mostly activators. 1.8% of 340,000 active; note: nearly all actives have a fitted effect of over 55% in size
#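 First, 250 cells per well were seeded. Next, compound or vehicle (23 nL) was pinned in, plates sat 48 hr at 37 C. Finally Hoechst was added for 40 min before fluorescence scanning.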
# A number is an active result; . = inactive; ? = inconclusive; / = no result given; [ ] = dose if it differs, or a comment. Unless noted, calls come from the whole dose curve; as a rule, active = well fitted curve in the direction sought with a large enough effect; inconclusive = small, poorly fitted or top-dose-only effect, or another doubt; inactive = no such curve, though single readings can be large; an effect the other way counts as inactive or inconclusive.
SMILES,MCF10A rereplic,KB-V1 MDR tox,IL-1B inflam inh,KB-3-1 cytotox,SW480 rereplic
Cc1nc2ccccn2c1C(=O)NCc1ccc2c(c1)OCO2,.,16.4µM,.,.,.
CC(C)CCNC(=O)c1ccc2nc(Cc3ccccc3)oc2c1,/,.,/,.,/
O=C(NCc1ccccc1Cl)c1ccc(CSc2nc3ccncc3[nH]2)cc1,.,.,-76,.,.
CCN(CC)C(=O)c1cnn(-c2ccc(F)cc2)c1-n1cccc1,/,.,/,.,/
c1ccc(Cn2c(Sc3nnnn3-c3ccccc3)nnc2-c2ccccc2)cc1,.,?,-59.3,.,.
O=C(O)COc1ccc(/C=C/c2nc(-c3ccccc3O)n[nH]2)cc1,.,.,.,.,.
O=C(C1=C[C@H](c2csc3ccccc23)C[C@H](OCc2ccc(CO)cc2)O1)N1CCN(Cc2ccc3c(c2)OCO3)CC1,23µM,.,?,.,.[9.22 µM]
CCOC(=O)c1c(CSc2cccs2)n(C)c2cc(Br)c(O)c(CN(C)C)c12,.,.,-54,?,.
CCN(CC)S(=O)(=O)c1ccc2c(c1)N(CC(=O)Nc1cccnc1Cl)C(=O)CO2,?,.,.,.,.
COc1ccc(C(=O)Oc2ccc(C(c3c(C)[nH][nH]c3=O)c3c(C)[nH][nH]c3=O)cc2)cc1,/,.,/,.,/
Cc1ccc(OCC(=O)Nc2ccc3nc(SCCOc4ccccc4)sc3c2)cc1,/,.,/,.,/
CCCCCCc1cc2cc(S(=O)(=O)c3ccc(C)cc3)c(=O)oc2cc1O,?,.,.,.,18µM
O=c1cc(-c2ccccc2Cl)oc2cc(O)cc(O)c12,?,.,.,.,.
COc1ccccc1NC(=O)c1cnc(SCC(=O)NCC2CCCO2)n(C)c1=O (centres undefined),?,.,-97.0,?,?
C=CCN(CC=C)S(=O)(=O)c1ccc2nc(NC(=O)C(C)C)sc2c1,8.2µM,?,.,3.7µM,?
O=[N+]([O-])c1cc2c(cc1C=Nc1ccccc1)OCO2,.,?,.,.,.
CCOC(=O)C1CSC(CC(=O)Nc2ccc(OC(F)(F)F)cc2)C(=O)N1 (centres undefined),.,.,.,.,.
CCCN1CCN(C(=S)Nc2ccc3nc(N4CCN(CC)CC4)cc(C)c3c2)CC1,18µM,.,.,.,?
COC(=O)C1(Cc2ccc3c(c2)CCC3)Cc2ccc3c(c2C1=O)CCC3 (centres undefined),9.2µM,4.61µM,.,5.8µM,?
COc1ccc(Nc2ncnc3c2cnn3-c2ccccc2)cc1OC,.,.,.,.,.
Cc1ccccc1CCNC(=O)c1ccc(Cl)c(S(=O)(=O)N2CC(C)OC(C)C2)c1 (centres undefined),?,1.84µM,.,5.17µM,.
COC(=O)c1cc(OC)c(OC)cc1NC(=O)c1ccc(C)cc1,.,3.3µM,.,.,.
CN1c2ccccc2C(C)(C)C12CC(c1cccc(S(=O)(=O)N3CCCC3)c1)=NO2 (centres undefined),.,6.51µM,.,?,.
COc1ccc(-c2csc(NC(=O)C3CC(=O)N(Cc4ccco4)C3)n2)cc1 (centres undefined),.,?,-60.7,.,.
O=C(NC(=S)Nc1ccc(O)cc1)c1ccccc1Cl,.,.,.,.,.
SMILES,MCF10A rereplic,KB-V1 MDR tox,IL-1B inflam inh,KB-3-1 cytotox,SW480 rereplic
COc1cc(/C=C/C(=O)O)cc(OC)c1O,.,.,.,.,.
COc1ccc(C(=O)CCNc2ccc3c(c2)OCCO3)cc1,23µM,.,-53,.,?
Cc1ccc(C(=O)N(CCCN(C)C)c2nc3ccc(Cl)cc3s2)cc1C,.,.,-106.7,.,?
O=C(C1CCN(S(=O)(=O)c2cccnc2)CC1)N1CCN(c2ccc(Cl)cc2)CC1,.,6.5µM,.,13µM,.
C=CCn1c(=N)c(C(=O)NCCCOC)cc2c(=O)n3cccc(C)c3nc21,4.11µM,.,.,.,?
CC(C)C[C@H](NC(=O)OC(C)(C)C)C(=O)N[C@@H](CO)[C@H](O)[C@@H]1C[C@@H]1C(=O)NC1CC1,.,.,.,.,.
COC(=O)c1ccc(-c2n[nH]c(=O)c3ccccc23)cc1,.,.,.,.,.
CC(=O)Nc1ccc(Nc2ncnc3c2cnn3-c2ccccc2)cc1,.,?,.,?,.
CC1CCc2nc3sc4c(c3c(N)c2C1)CCCC4 (centres undefined),?,?,/,?,.
Cc1ccc(C(=O)NCCN2C3=NC[C@H](Cc4ccc(O)cc4)N3C[C@H]2Cc2ccc(O)cc2)cc1Br,.,.,.,.,.[9.22 µM]
Cn1c(N)c(C(C[N+](=O)[O-])c2c(F)cccc2Cl)c(=O)n(C)c1=O (centres undefined),?,.,.,?,16.4µM
CCOC(=O)c1ccccc1NC(=O)N1CCC(CN2CCCCC2)CC1,/,.,/,.,/
COc1ccc(NC(=O)/C(N=Nc2cc(S(=O)(=O)Nc3ccc(OC)cc3)ccc2OC)=C(\C)O)cc1,0.58µM,.,.,?,.
COc1ccc(C[C@@H]2C(=O)N[C@H](C)C(=O)N(C)[C@@H]3Cc4ccc(cc4)Oc4cc(ccc4O)C[C@H](C(=O)N[C@@H](C)C(=O)N[C@H](C)C(=O)N2C)N(C)C3=O)cc1,/,.,/,.,/
Cc1ccc(-c2cc(C(=O)N/N=C/c3cccnc3)c3ccccc3n2)cc1C,.,.,.,.,.
CCOC(=O)c1cc2c(=O)n3ccccc3nc2n(Cc2ccccc2)c1=N,?,.,.,.,?
O=C(Cn1cc(C(F)(F)F)ccc1=O)N/N=C/c1ccccc1O,.,.,.,.,5.8µM
COc1ccc(C2=Nn3c(nnc3-c3ccncc3)SC2)cc1,.,.,.,.,?
Cc1ccc(NC2=C(N3CCCCC3)C(=O)c3ccccc3C2=O)cc1,5.8µM,.,-68,?,2.9µM
CCN=C1S/C(=C\c2ccc(Sc3ccc(Cl)cc3)o2)C(=O)N1CC,?,.,.,?,?
CCOc1ccc(N(CC(=O)Nc2ccccc2OC)S(C)(=O)=O)cc1,?,?,.,?,?
O=C1OC(C(=O)O)Cc2ccccc21 (centres undefined),18.4µM,.,.,.,?
O=S(=O)(Nc1ccc(O)c2ncccc12)c1ccccc1F,/,.,/,.,/
COc1cc(C(=O)OC(C)CN2CCCCC2)cc(OC)c1OC (centres undefined),.,.,.,.,?
O=C(Nc1ccc2nc3n(c(=O)c2c1)CCCCC3)c1cc([N+](=O)[O-])ccc1F,14.6µM,.,-93.4,?,16.4µM
OCCN1CCN(CC(O)COC(c2ccc(F)cc2)c2ccc(F)cc2)CC1 (centres undefined),23.1µM,.,-78.6,.,.
COc1ccc(NC(=O)C2(C)Cc3c(-c4cccc(C(N)=O)c4)ccnc3O2)cn1 (centres undefined),/,.,.,9.2µM,/
COC(=O)C1CCN(C(=O)CSc2nc3ccc(OC)cc3[nH]2)CC1,.,.,-64,.,.
CCC1CCCCN1C(=O)c1ccc([N+](=O)[O-])o1 (centres undefined),18µM,.,.,.,.
COCCCNCC1C(Oc2ccc(Cl)cc2)C(=O)N1c1ccccc1C (centres undefined),.,.,-76,.,.

# From PubChem
